Screening data (PubChem)
eIF4H inh – inhibitors of RNA binding by human eIF4H; Q15056; AID 2012; inhibition, % at 35 µM; eIF4H fluorescence polarization binding assay; 290,000 tested, 0.94% active;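 note: calls also rest on retests at 20 µM and on dose response follow-up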
PABP1 MLLE inh – blocks PAM2 peptide binding to the PABP1 MLLE domain; 360,000 tested, 0.36% active; P11940; GST-MLLE / FITC-PAM2 fluorescence polarization; inhibition, % at 20 µM; in the data active = inhibition above about 35%, passing the limit was not always enough
HMGR II inh – blocks class II HMG-CoA reductase of Enterococcus faecalis; AID 1066; 190,000 tested, 0.41% active; purified E. faecalis HMGR, NADPH absorbance 340 nm kinetic; inhibition, % at 10 µM;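 active = inhibition above a set limit, the median over all tested compounds plus 3 SD, cut at about 9.5% in these data; inconclusive = no clear call, values can overlap the other calls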;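 note: enzyme runs in reverse so mevalonate oxidation gives rising NADPH absorbance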
PABP polyA inh – PABP-poly(A) binding inhibition; P11940; PABP-poly(A) RNA binding, fluorescence polarization; calls only at 35 µM; 290,000 tested, 1% active; AID 2014;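 note: calls also rest on retests at 20 µM and on dose response follow-up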
PHOSPHO1 inh – inhibitors of human PHOSPHO1 phosphatase | 290,000 tested, 1.1% active | Q8TCT1 | recombinant PHOSPHO1, absorbance phosphatase assay | inhibition, % at 13.3 µM; in the data active = inhibition above about 60%
Target sequence (Q8TCT1 whole entry, looked up): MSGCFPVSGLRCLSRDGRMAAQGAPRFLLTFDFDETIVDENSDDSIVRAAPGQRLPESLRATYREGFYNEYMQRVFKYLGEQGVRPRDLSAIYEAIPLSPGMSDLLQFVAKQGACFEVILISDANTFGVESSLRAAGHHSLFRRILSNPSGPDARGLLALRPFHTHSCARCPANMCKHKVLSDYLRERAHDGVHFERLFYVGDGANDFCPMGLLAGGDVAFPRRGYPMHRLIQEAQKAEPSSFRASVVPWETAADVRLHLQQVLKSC
Large screens that a line does not name were inactive; ! = repeats disagree. Compounds with a hit are over-represented: about 2.4% of the library has one in this group of screens. Unless noted, the rule behind the calls is not given here.

Cc1[nH]c2ccc(-c3nnc(SCC(=O)c4ccc(F)cc4)o3)cc2c1C	PHOSPHO1 inh 87
Cn1c2ccccc2c2cc(/C=N/NC(=O)c3cc(O)cc(O)c3)ccc21	eIF4H inh 94.8, PABP polyA inh active (no result: HMGR II inh)
O=C(O)c1ccc(Cl)c(NC(=S)NC(=O)c2ccccc2[N+](=O)[O-])c1	PABP1 MLLE inh 47
CCCCNC(=O)c1cccnc1SCC(=O)Nc1ccccc1OC	none
O=C(Nc1sc2c(c1C(=O)NC1CC1)CCCCCC2)c1ccco1	none
COc1ccc(OC)c(NC(=O)c2ccc(-n3cccn3)nc2)c1	eIF4H inh 106, PABP polyA inh active
CCNC(=O)COC(=O)c1cc(-c2ccco2)nc2ccccc12	eIF4H inh 89, PABP polyA inh active (no result: HMGR II inh)
N#Cc1c(SCc2ccccc2)sc(C(=O)c2ccccc2)c1N	PHOSPHO1 inh 73
O=C(c1cc(-n2cnnc2)ccc1Cl)N1CCN(c2nc(-c3ccccc3)cs2)CC1	none
COc1ccc(NC(=O)CSc2nc(N)c(C(=O)Nc3ccc(N(C)C)cc3)s2)cc1	PHOSPHO1 inh 66.2
Nc1nnc(CSCc2ccccc2Cl)s1	none (no result: HMGR II inh)
O=C1N=c2ccccc2=C1c1c(O)n(-c2cccc(F)c2)[nH]c1=O	PABP1 MLLE inh 38
CCN(CC)CCNC(=S)Nc1ccc(F)cc1	none
CCOc1ccc(CNC(=O)CS(=O)(=O)Cc2nc(-c3ccc(OC)cc3)oc2C)cc1	none (no result: HMGR II inh)
CC(=O)Nc1ccc(S(=O)(=O)NC2=C(N3CCN(Cc4ccccc4)CC3)C(=O)c3ccccc3C2=O)cc1	PHOSPHO1 inh 64.4
CC(=O)c1csc(CS(=O)(=O)c2ccccn2)n1	PHOSPHO1 inh 61 (no result: HMGR II inh)
Cc1cc(C(=O)NNC(=O)c2ccc(NC(=O)CC#N)cc2)c(C)o1	none (no result: eIF4H inh, HMGR II inh, PABP polyA inh, PHOSPHO1 inh)
CCCCNC(=O)c1sc(=S)n(-c2ccccc2OC)c1N	PABP1 MLLE inh 45, PHOSPHO1 inh 69
CC(=O)Nc1cccc(-c2csc(C(C)(NC(C)=O)c3ccccc3)n2)c1 (stereo not given)	none (no result: eIF4H inh, HMGR II inh, PABP polyA inh, PHOSPHO1 inh)
Cc1ccc(-c2csc(NC(=O)CCNC(=O)c3ccc(Cl)cc3)n2)cc1	none
CCC(O)C1CCN(C(=O)c2ccc(OC3CCN(Cc4ccccn4)CC3)cc2)CC1 (stereo not given)	PHOSPHO1 inh 70 (no result: HMGR II inh)
CSc1ccc(CN2CCC(Oc3ccc(C(=O)N4CCCC4)cc3)CC2)cc1	none (no result: HMGR II inh)
CCCNC(=O)CN1C(=O)COc2ccc(S(=O)(=O)N3CC(C)CC(C)C3)cc21 (stereo not given)	PHOSPHO1 inh 74 (no result: HMGR II inh)
Cc1nn(-c2cccc(Cl)c2)c2nc(-c3ccco3)cc(C(=O)O)c12	eIF4H inh 79.6, PABP polyA inh active
N/C(=N\OC(=O)c1ccc2c(c1)OCO2)c1cccc([N+](=O)[O-])c1	none
O=C(NC(=S)N1CCCCCC1)c1ccccc1Cl	PABP1 MLLE inh 44.0
CCN(CC)N=Nc1ccc(S(N)(=O)=O)cc1	HMGR II inh 10.2
C/C(=N\Nc1ccc(S(=O)(=O)N2CCCCC2)cn1)c1cccc(Br)c1	none (no result: eIF4H inh, HMGR II inh, PABP polyA inh, PHOSPHO1 inh)
N#Cc1ccccc1S(=O)(=O)N1CCN(CC(O)c2ccccc2)CC1 (stereo not given)	eIF4H inh 7.2
O=C(C1CC(=O)N(c2ccc3c(c2)OCCO3)C1)N1CCN(Cc2ccccc2)CC1 (stereo not given)	none (no result: eIF4H inh, HMGR II inh, PABP polyA inh, PHOSPHO1 inh)
COC(=O)c1cc(NC(=O)COC(=O)C2CCC2)cc(C(=O)OC)c1	none (no result: eIF4H inh, HMGR II inh, PABP polyA inh, PHOSPHO1 inh)
Cc1ccc(NC(=S)Nc2ccc3[nH]c(=O)[nH]c3c2)cc1C	PABP1 MLLE inh 43 (no result: HMGR II inh)
CCCCCOc1ccc(C(=O)NCCC(=O)NCCCC(=O)OCC)cc1	none (no result: HMGR II inh)
Cc1ccc(-n2c([C@@H]3C[C@H]3c3ccccc3)n[nH]c2=S)cc1	none
COc1ccc2c(c1OC)C(=O)OC2C1c2c(cc3c(c2OC)OCO3)CCN1C (stereo not given)	none
S=C(NCCCN1CCOCC1)NCCCN1CCOCC1	PABP1 MLLE inh 41.2
Cc1[nH]c2ccccc2c1C(c1ccccn1)c1c(C)[nH]c2ccccc12	eIF4H inh 55, PABP polyA inh active
CC(=O)NCCc1nc2cc(NC(=O)c3cccs3)ccc2n1C	none
CCCCC(=Nc1ccc(N)cc1)C1=C(O)C(C(=O)OC)C(C)(C)CC1=O (stereo not given)	eIF4H inh 42.4, PABP polyA inh active
COc1ccccc1C(=O)OCC(=O)Nc1cccc(S(=O)(=O)N2CCCC2)c1	none (no result: eIF4H inh, HMGR II inh, PABP polyA inh, PHOSPHO1 inh)
CCOc1cc(N2CCOCC2)c(OCC)cc1NC(=O)c1cc(S(=O)(=O)N2CCOCC2)ccc1Cl	none (no result: eIF4H inh, HMGR II inh, PABP polyA inh, PHOSPHO1 inh)
COc1cc(C(=O)N/N=C/c2ccc3c(c2)c2ccccc2n3C)ccc1O	none (no result: HMGR II inh)
COc1cc(OC)c2ccc(=O)oc2c1C(CC(=O)N1CCCC1)c1ccc2c(c1)OCO2 (stereo not given)	eIF4H inh 82, PABP polyA inh active (no result: HMGR II inh)
CC(O)/C=C/c1ccc2ccccc2n1 (stereo not given)	PABP1 MLLE inh 38
CCc1nnc(NC(=O)CSc2sc3c(O)cc(=O)[nH]c3c2C#N)s1	eIF4H inh 90, PABP polyA inh active (no result: HMGR II inh)
O=C(NC(=S)Nc1ccc(S(=O)(=O)Nc2nccs2)cc1)c1ccccc1F	none
COc1cc(/C=N/NC(=O)c2cccnc2)cc2c1OCO2	none (no result: HMGR II inh)
Cc1cc(C)c(C)c(C(=O)CSc2nnc(-c3ccc4[nH]c(C)c(C)c4c3)o2)c1C	PHOSPHO1 inh 61
Cc1cc2cc(C(c3nnnn3Cc3ccco3)N3CCc4ccccc43)c(=O)[nH]c2cc1C (stereo not given)	eIF4H inh 26, PABP polyA inh active
O=C(C1CCCO1)N1CCN(Cc2c(O)ccc3ccccc23)CC1 (stereo not given)	PHOSPHO1 inh 104
CSc1ccccc1NC(=O)c1noc2c1CCC2	eIF4H inh 90, PABP polyA inh active
COC(=O)c1ccccc1NC(=O)c1noc2c1CCC2	eIF4H inh 83, PABP polyA inh active
CCn1ncc(Br)c1C(=O)Nc1ccc(C(C)C)cc1	none (no result: HMGR II inh)
CC(C)CCN1CCN(Cc2ccon2)CC1CCO (stereo not given)	none
CCCCCC(O)CCC(=O)NNC1=CC(=O)CC(C)(C)C1 (stereo not given)	none
O=C(Cn1cc([N+](=O)[O-])cn1)N1CCc2ccccc21	none
CCN(c1ccccc1)S(=O)(=O)c1cc(C(=O)O)ccc1C	eIF4H inh 53, PABP polyA inh active
CN(c1ccccc1)S(=O)(=O)c1cccc(NC(=O)CN2C(=O)NC3(CCCC3)C2=O)c1	none (no result: eIF4H inh, HMGR II inh, PABP polyA inh, PHOSPHO1 inh)
CCCCn1c(N)c(N(CC(C)C)C(=O)c2cccc(-n3cnnn3)c2)c(=O)[nH]c1=O	none (no result: eIF4H inh, HMGR II inh, PABP polyA inh, PHOSPHO1 inh)
O=C(COC(=O)CCC(NC(=O)OCc1ccccc1)C(=O)OCC(=O)Nc1ccccc1)Nc1ccccc1 (stereo not given)	PABP polyA inh active
O=C1CCCC2=C1C(c1ccccc1)CC(=O)N2c1ccc(F)cc1F (stereo not given)	HMGR II inh 12
Cc1ccc(CN2CC(C(=O)N3CCN(S(=O)(=O)c4cccc(F)c4)CC3)CC2=O)cc1 (stereo not given)	none (no result: eIF4H inh, HMGR II inh, PABP polyA inh, PHOSPHO1 inh)
COC(=O)COc1ccc(C(C2C(=O)CC(C)(C)CC2=O)C2C(=O)CC(C)(C)CC2=O)cc1	none (no result: HMGR II inh)
